Sampled rows, rich in hits. Any-hit rate of the full collection: about 3.4%.
Mcl1-Noxa inh – Mcl-1/Noxa binding inhibitors, primary screen, biochemical, TR-FRET, 1536-well; Induced myeloid leukemia cell differentiation protein Mcl-1 (Homo sapiens), Q07820; TR-FRET Mcl-1/Noxa peptide binding, 2 h; inhibition, % at 21.7 µM; 220,000 compounds, 1.5% hits; AID 1022, 2008;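 active = compounds that cut the protein-peptide binding signal by more than 50% relative to plate controls in a single-dose test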;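 note: His-tagged Mcl-1 with rhodamine Noxa BH3 peptide and terbium anti-His antibody; 0% = Mcl-1 plus Noxa peptide wells and 100% = peptide-only wells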
Target sequence (Q07820 whole entry, looked up): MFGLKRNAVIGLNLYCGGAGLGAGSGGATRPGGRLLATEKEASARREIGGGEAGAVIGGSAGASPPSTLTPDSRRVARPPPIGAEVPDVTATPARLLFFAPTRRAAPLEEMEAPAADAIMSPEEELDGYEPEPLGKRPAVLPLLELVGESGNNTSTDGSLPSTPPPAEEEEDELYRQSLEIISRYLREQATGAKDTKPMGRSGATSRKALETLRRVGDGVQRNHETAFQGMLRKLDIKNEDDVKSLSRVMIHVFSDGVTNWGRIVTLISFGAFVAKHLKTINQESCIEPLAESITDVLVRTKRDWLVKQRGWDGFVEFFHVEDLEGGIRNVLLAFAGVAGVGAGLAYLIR
p47phox inh – p47phox/p22phox peptide binding inhibitors, primary screen, biochemical, uHTS, NADPH oxidase regulatory subunit; Neutrophil cytosol factor 1 (Homo sapiens), P14598; fluorescence polarization, 2 h; inhibition, % at 24.7 µM; 220,000 compounds, 0.53% hits; AID 1274, 2008;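 note: 0% = p47phox with labelled peptide and 100% = labelled peptide alone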
14-3-3 Bad inh – inhibitors of 14-3-3 zeta/Bad binding, primary screen, biochemical, TR-FRET, bovine 14-3-3 zeta | 220,000 compounds, 0.71% hits | 14-3-3 protein zeta/delta (Bos taurus), P63103 | TR-FRET 14-3-3zeta/Dy647-pBad peptide displacement, 1 h | inhibition, % at 21.7 µM;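 active = inhibition above about 70%, limit read from the data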;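 note: 0% = full 14-3-3 plus peptide FRET controls and 100% = background without 14-3-3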
Target sequence (P63103 whole entry, looked up): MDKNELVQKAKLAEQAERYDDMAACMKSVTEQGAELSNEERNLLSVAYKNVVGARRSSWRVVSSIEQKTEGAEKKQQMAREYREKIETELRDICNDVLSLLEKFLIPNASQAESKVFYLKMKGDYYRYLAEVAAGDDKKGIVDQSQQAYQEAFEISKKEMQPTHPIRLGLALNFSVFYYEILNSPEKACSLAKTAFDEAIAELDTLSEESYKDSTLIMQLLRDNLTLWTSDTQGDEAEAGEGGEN
Mcl1-Bid inh – Mcl-1/Bid binding inhibitors, primary screen, biochemical, TR-FRET, 1536-well | Induced myeloid leukemia cell differentiation protein Mcl-1 (Homo sapiens), Q07820 | TR-FRET Mcl-1/Bid-Dy647 peptide binding | inhibition, % at 21.7 µM | 220,000 compounds, 0.97% hits | AID 1021, 2008;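 active = compounds that cut the binding signal by more than half at the single screening dose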;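 note: His-tagged Mcl-1 with europium anti-His antibody binding Bid BH3 peptide; 0% = Mcl-1 plus peptide wells and 100% = peptide-only wells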
Bim-Mcl-1 – inhibitors of Bim peptide binding to Mcl-1, primary screen, biochemical, bead-based flow cytometry, multiplex; Bim peptide-Mcl-1 binding; inhibition, % at 10 µM; Induced myeloid leukemia cell differentiation protein Mcl-1 (Homo sapiens), Q07820; 190,000 compounds, 0.1% hits; AID 1009, 2008; in the data active = inhibition above about 40%;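 note: 0% = no compound tracer wells and 100% = peptide blocker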
eIF4E-4G inh – eIF4E–eIF4G protein interaction inhibitors, primary screen, biochemical, uHTS, TR-FRET, eIF4GI fragment. TR-FRET eIF4E-eIF4GI(517-606) binding, 2 h. inhibition, % at 21.7 µM. 220,000 compounds, 0.37% hits. AID 782, 2007;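 note: 0% = full FRET control wells and 100% = background wells lacking eIF4GI fragment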
Active calls of the source: *; . = no result shown; [ ] = dose if it differs, or a comment.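 Rule for the calls, unless noted: active = inhibition above about 30% (limit read from the data); inactive = the rest.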

SMILES | Mcl1-Noxa inh | p47phox inh | 14-3-3 Bad inh | Mcl1-Bid inh | Bim-Mcl-1 | eIF4E-4G inh
CCN1CCc2c(OCc3ccc(C(=O)OC)o3)cccc2C1=O | 14.0 | -13.9 | -12.8 | 91.8* | -1.0 | 0.8
CCCc1c(-c2ccc(O)cc2)nn(-c2ccc(O)cc2)c1-c1ccc(O)cc1 | 25.8 | -16.0 | -1.7 | -11.7 | . | -16.2
CC(C)(C)c1ccc(OCc2cnc(Cl)s2)cc1 | -0.3 | -18.3 | -7.3 | -16.1 | 2.0 | 4.6
CC1CCCCC1NC(=O)c1ccc2c(c1)[nH]c(=O)n2C1CCCC1 (stereo not given) | 81.6* | -9.9 | -2.3 | 7.5 | -4.0 | -4.7
COc1ccc(CN2C(=O)c3ccccc3C2C(=O)NCc2cccnc2)c(OC)c1 (stereo not given) | 11.3 | 9.0 | 3.9 | -49.8 | -2.0 | 13.3
COc1ccccc1C(=O)N=Nc1c(O)[nH]c2ccc([N+](=O)[O-])cc12 | 78.3* | 3.1 | 28.8 | -9.8 | 26.0 | 9.6
COc1ccc(Nc2nc(N)c([N+](=O)[O-])c(N3CCOCC3)n2)cc1 | 8.8 | -7.5 | -14.0 | -12.0 | . | -2.9
Cc1ccc(C(=O)NC2CCCCNC2=O)cc1 (stereo not given) | -16.7 | -7.4 | -1.6 | -19.9 | . | 90.1*
Cc1ccc2c(Cl)cc(Cl)c(OCC(=O)NCc3ccco3)c2n1 | 93.6* | 1.8 | 39.2 | 29.9 | 1.0 | 47.2*[fluorescence artefact?]
O=C(CN1CCNCC1)NCCSc1ccc(Cl)cc1 | 7.0 | -2.8 | -8.3 | -8.5 | -1.0 | 1.1
NC1=NC(=O)/C(=C/c2cn(CCC(=O)O)nc2-c2ccc(F)cc2)S1 | 54.6* | -35.4 | -4.2 | 10.5 | -14.0 | 1.4
O=C1C(=Cc2ccco2)C(=O)c2ccccc21 | 35.5 | -8.3 | -25.0 | -50.2 | 0.0 | 3.9
O=S(=O)(Nc1ccc(N=Nc2ccccc2)cc1)c1ccccc1 | -10.9 | -9.9 | 9.6 | 12.2 | -3.0 | 4.4
Cc1ccc(Cl)cc1Nc1nc(-c2sc(NC(=O)c3ccco3)nc2C)cs1 | 18.5 | -39.7 | 3.6 | -7.3 | -5.0 | -3.7
COc1ccc2cc(C)c3nnc(SCC(=O)Nc4nc(-c5ccc(F)cc5)cs4)n3c2c1 | -31.9 | 23.1 | 86.3* | 45.5 | -5.0 | 2.5
O=C(Nc1ccc2oc(=O)ccc2c1)c1ccc(-c2cccc(Cl)c2)o1 | 20.7 | 25.9 | 92.1* | 65.7* | . | 18.5
CCCCC(=O)Nc1ccc(C(=O)N2CCC(C(=O)OCC)CC2)cc1 | 16.6 | 3.0 | 5.4 | -6.2 | 64.0* | 0.5
O=C(CSc1nnc(C2COc3ccccc3O2)o1)NC1CCCCC1 (stereo not given) | -15.8 | -3.1 | 4.7 | -19.8 | 1.0 | -1.3
O=C(/C=C/Nc1cccc(F)c1)c1ccco1 | -2.8 | -8.6 | 8.9 | 86.7* | -2.0 | -1.1
CCN1C(=O)N(C(C)=O)C2C1N(C(C)=O)C(=O)N2C(C)=O (stereo not given) | -0.7 | -3.8 | -7.8 | 53.3* | -1.0 | 2.6
O=C(CC1C(=O)NCCN1Cc1c(F)cccc1Cl)NCCCn1cccn1 (stereo not given) | 16.6 | -2.5 | 7.2 | -6.8 | . | -2.5
COc1ccc(-c2ncncc2-c2ccc(Cl)cc2)c(O)c1 | -9.4 | 7.9 | -4.0 | -22.1 | . | 82.9*
COc1ccc(/C=N/NC(=O)c2ccc(C)cc2)cc1CN1CCN(c2ccc(F)cc2)CC1 | 12.0 | 3.0 | 0.5 | -52.8 | -1.0 | -8.0
O=C(COc1cccc2c1CCN(Cc1ccc(Br)cc1)C2=O)NCc1ccco1 | 16.5 | -23.7 | 0.3 | 95.3* | 6.0 | -2.6
O=C(O)/C=C/C(=O)Nc1ccc2nccnc2c1 | 17.0 | -1.8 | -3.9 | 1.4 | 2.0 | -2.0
SMILES | Mcl1-Noxa inh | p47phox inh | 14-3-3 Bad inh | Mcl1-Bid inh | Bim-Mcl-1 | eIF4E-4G inh
COc1cccc(OC)c1OCCCCN1CCCC1 | 21.8 | 0.1 | 74.5* | 31.2 | -6.0 | -3.9
CC1(c2nnc(-c3ccccc3)o2)CC(c2cccnc2)=NO1 (stereo not given) | -5.6 | -29.5 | -5.8 | -31.2 | . | -5.2
CN(/N=C/c1ccncc1)C1=NS(=O)(=O)c2ccccc21 | 10.7 | -10.6 | 79.4* | 4.2 | 26.0 | -0.2
CC1=NN(c2cccc(C(=O)O)c2)C(=O)/C1=C\C=C\c1ccco1 | 98.0* | -14.3 | 26.9 | -16.3 | 0.0 | 21.3
CCNc1ccc(C(=O)OCC(=O)NC(C)c2ccccc2)cc1[N+](=O)[O-] (stereo not given) | 19.7 | -0.3 | -11.5 | -7.2 | -2.0 | 46.1*
Cc1ccc(S(=O)(=O)N2CCOCC(=O)NCCOCCNC(=O)COCC2)cc1 | -6.9 | -8.9 | 9.2 | -12.7 | -3.0 | -1.4
S=C(N/N=C/c1cccc2ccccc12)Nc1cccc(Cl)c1 | 15.3 | -17.6 | 0.3 | -3.7 | . | -4.3
Cc1cc(C)n(-c2nnc3c4ccccc4n(C)c3n2)n1 | 10.3 | -14.2 | -5.3 | -32.5 | . | 4.0
CCC(C)[C@H](NC(=O)NCc1ccc(F)cc1)C(=O)O (stereo not given in full) | 1.0 | 2.6 | -1.3 | -2.0 | . | -2.0
NS(=O)(=O)c1ccc(NC(=S)NCc2ccco2)cc1 | -4.0 | 6.0 | 0.4 | -35.4 | -12.0 | 4.5
CCN(CC)c1ccc(/C=N/NC(=O)c2cccc(N3CCCC3=O)c2)cc1 | 21.7 | 7.5 | -6.8 | -52.7 | -3.0 | 4.9
Cn1c(=O)c2c(ncn2Cc2nnc(N)s2)n(C)c1=O | 4.9 | 1.2 | -14.2 | -18.4 | 0.0 | -0.1
O=C(OCC1CC(c2ccccn2)=NO1)c1ccc(Br)cc1 (stereo not given) | 1.8 | -1.2 | -3.7 | 1.2 | 1.0 | 42.5*
CCOC(=O)N1CCC(Nc2c(NCCCN(CC)Cc3ccccc3)c(=O)c2=O)CC1 | 11.1 | -5.8 | 7.5 | -29.9 | 0.0 | 6.8
COc1ccc(CN2C(=O)c3cccnc3C2Nc2ccc(OC)c(Cl)c2)cc1 (stereo not given) | 44.3 | -3.3 | 83.1* | 69.8* | -4.0 | -4.3
Cc1ccc2cc3c(N)c4c(C)ccc(C)c4nc3nc2c1 | -2.3 | 31.0* | -9.4 | 1.8 | 3.0 | 3.8
Cc1c(C(=O)N/N=C/c2ccc(O)c(Br)c2)sc(N)c1C#N | 72.1* | -35.9 | 4.2 | -23.7 | 6.0 | -2.7
CC(C)N1C(=O)C(O)(C2COC(C)(C)CC2=O)c2ccccc21 (stereo not given) | 36.4 | 0.0 | 70.7* | 38.7 | -1.0 | -3.4
